In all, about 5,500 compounds went through this assay and about 2,000 (36%) were called active. Another 18% or so got no clear call; they are omitted. No stated cut-off is given here; in the data, active means normalized growth mostly below about 0.91 (no sharp cut-off); inconclusive means no clear call, values can overlap the other calls; inactive means mostly above about 0.92. The list shows a part of the results.
Assay: chemical genetic growth profiling, strain panel (AID 1159580);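 further: tested at 20 µM; growth read once vehicle control cultures reached saturation at 30 °C; 1 = growth at the plate median or of vehicle wells; lower values mean less growth of the strain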
Conditions: S. cerevisiae deletion strains, growth OD
[1] = locus YAL013W, strain DEP1, active compounds read low
[2] = locus YBR229C, strain ROT2, active compounds read low
[3] = locus YDL101C, strain DUN1, active compounds read low
[4] = locus YDR150W, strain NUM1, active compounds read low
[5] = locus YEL061C, strain CIN8, active compounds read low
[6] = locus YGR078C, strain PAC10, active compounds read low
[7] = locus YHR030C, strain SLT2, active compounds read low
[8] = locus YHR087W, strain rtc3, active compounds read low
[9] = locus YJR043C, strain POL32, active compounds read low
[10] = locus YJR075W, strain HOC1, active compounds read low
[11] = locus YLR039C, strain RIC1, active compounds read low
[12] = locus YLR058C, strain SHM2 (second series), active compounds read low
[13] = locus YLR085C, strain ARP6, active compounds read low
[14] = locus YLR262C, strain YPT6, active compounds read low
[15] = locus YML094W, strain GIM5, active compounds read low
[16] = locus YMR219W, strain ESC1, active compounds read low
[17] = locus YMR263W, strain SAP30, active compounds read low
[18] = locus YNL153C, strain GIM3, active compounds read low
[19] = locus YNL298W, strain CLA4 (second series), active compounds read low
[20] = locus YNL322C, strain KRE1, active compounds read low
[21] = locus YNR030W, strain Alg12, active compounds read low
[22] = locus YPL055C, strain LGE1, active compounds read low
[23] = locus YPL241C, strain CIN2, active compounds read low
[24] = locus YPR135W, strain CTF4, active compounds read low

Measured: normalized growth

O=c1cc(C(F)(F)F)[nH]c2c(Cl)cccc12
active: [1] 0.884 | [2] 0.816 | [3] 0.883 | [5] 0.886 | [6] 0.813 | locus YGR229C, strain SMI1, active compounds read low 0.929 | [8] 0.831 | [9] 0.905 | [10] 0.779 | [12] 0.84 | [16] 0.831 | [17] 0.844 | [18] 0.86 | [20] 0.863 | [22] 0.823
inactive: [4] 0.86 | [7] 0.847 | [11] 0.846 | [13] 0.827 | [14] 0.847 | [15] 0.938 | [19] 0.902 | [21] 0.919 | locus YOL006C, strain TOP1, active compounds read low 0.913 | [23] 0.935 | [24] 0.874

CN(C)/C=C1/C(=O)NN=C1CSc1ccccn1
inactive: [1] 1 | [2] 0.999 | locus YCL061C, strain MRC1, active compounds read low 1.03 | [3] 1.03 | [4] 1.04 | [5] 0.999 | [6] 1.02 | [7] 1.09 | [8] 0.948 | [9] 1.02 | [10] 1.01 | locus YKL190W, strain CNB1, active compounds read low 1.02 | [11] 1.11 | [12] 0.974 | [13] 1.05 | [14] 1.02 | [15] 1.01 | [16] 0.982 | [17] 1.01 | locus YMR307W, strain GAS1, active compounds read low 1.07 | [18] 1.03 | [19] 1.04 | [20] 0.985 | [21] 1.01 | [22] 0.972 | [23] 1 | [24] 1.09

O=C(Nc1cc2c(s1)-c1cc(Cl)ccc1SC2)Oc1ccccc1
inactive: locus YAR019C, strain CDC15, active compounds read low 0.977 | locus YBL105C, strain PKC1, active compounds read low 1.01 | locus YBR135W, strain CKS1, active compounds read low 1.01 | locus YBR136W, strain MEC1, active compounds read low 0.995 | locus YBR160W, strain CDC28, active compounds read low 0.99 | locus YDL017W, strain CDC7, active compounds read low 1.01 | locus YDL028C, strain MPS1, active compounds read low 0.984 | [3] 0.989 | locus YDL108W, strain KIN28, active compounds read low 0.986 | locus YDL132W, strain cdc53, active compounds read low 1 | locus YDL214C, strain PRR2, active compounds read low 0.928 | locus YDR052C, strain DBF4, active compounds read low 0.997 | locus YDR054C, strain cdc34, active compounds read low 0.999 | locus YDR226W, strain ADK1, active compounds read low 1 | locus YDR477W, strain SNF1, active compounds read low 0.964 | locus YER123W, strain YCK3, active compounds read low 0.936 | locus YER133W, strain GLC7, active compounds read low 0.972 | locus YFL009W, strain cdc4, active compounds read low 0.997 | locus YFL029C, strain CAK1, active compounds read low 0.978 | locus YFR003C, strain YPI1, active compounds read low 0.998 | locus YFR019W, strain FAB1, active compounds read low 0.927 | locus YFR028C, strain CDC14, active compounds read low 1 | locus YGR040W, strain KSS1, active compounds read low 0.97 | locus YGR052W, strain FMP48, active compounds read low 1.01 | locus YGR092W, strain DBF2, active compounds read low 0.966 | [7] 0.911 | locus YHR079C, strain IRE1, active compounds read low 0.939 | locus YHR082C, strain KSP1, active compounds read low 0.962 | locus YHR205W, strain SCH9, active compounds read low 0.914 | locus YIL147C, strain SLN1, active compounds read low 0.994 | locus YJL095W, strain BCK1, active compounds read low 0.927 | locus YJL128C, strain PBS2, active compounds read low 1.02 | locus YJL157C, strain FAR1, active compounds read low 0.959 | locus YJR016C, strain ILV3, active compounds read low 0.999 | locus YJR066W, strain TOR1 (second series), active compounds read low 0.946 | locus YJR066W, strain TOR1, active compounds read low 0.951 | locus YKL048C, strain ELM1, active compounds read low 0.98 | locus YKL067W, strain YNK1, active compounds read low 0.946 | locus YKL101W, strain HSL1, active compounds read low 0.953 | locus YKL193C, strain SDS22, active compounds read low 1.01 | locus YKL203C, strain TOR2, active compounds read low 1.01 | locus YLR133W, strain CKI1, active compounds read low 0.938 | locus YLR403W, strain SFP1, active compounds read low 0.946 | locus YML070W, strain DAK1, active compounds read low 0.957 | locus YMR001C, strain CDC5, active compounds read low 1 | locus YMR205C, strain PFK2 (second series), active compounds read low 0.966 | locus YMR277W, strain FCP1, active compounds read low 0.999 | locus YNL006W, strain LST8, active compounds read low 0.99 | locus YNL020C, strain ARK1, active compounds read low 0.938 | locus YNL161W, strain CBK1, active compounds read low 0.993 | locus YNL183C, strain NPR1, active compounds read low 0.941 | locus YNL207W, strain RIO2, active compounds read low 0.997 | locus YNL222W, strain SSU72, active compounds read low 1.01 | locus YNL307C, strain MCK1 (second series), active compounds read low 0.949 | locus YOL078W, strain AVO1, active compounds read low 1 | locus YOL136C, strain PFK27, active compounds read low 0.914 | locus YOR061W, strain CKA2, active compounds read low 0.934 | locus YOR119C, strain RIO1, active compounds read low 0.988 | locus YOR231W, strain MKK1, active compounds read low 0.949 | locus YOR329C, strain SCD5, active compounds read low 1 | locus YPL031C, strain PHO85, active compounds read low 0.963 | locus YPL153C, strain RAD53, active compounds read low 0.968 | locus YPL204W, strain HRR25, active compounds read low 0.959 | locus YPL209C, strain IPL1, active compounds read low 1 | locus YPL256C, strain CLN2, active compounds read low 0.912 | locus YPR025C, strain CCL1, active compounds read low 1.01 | locus YPR106W, strain ISR1, active compounds read low 0.997 | locus YPR111W, strain DBF20, active compounds read low 1.01 | strain NNK1, active compounds read low 1 | strain TSCII, active compounds read low 1
active: locus YLR113W, strain HOG1, active compounds read low 0.849
